# Results published in PubChem BioAssay AID1851 (National Center for Advancing Translational Sciences (NCATS), 2009).
# Hit rate of the full screen: of about 16,000 compounds, about 2,600 (16%) were called active. Not shown: some 20% with an inconclusive outcome. A selection follows. A number with no mark means an inactive call. Calls follow the shape of the dose curve; as a rule, active = well fitted curve in the direction sought with a large enough effect; inconclusive = small, poorly fitted or top-dose-only effect, or effect the other way; inactive = no such curve, though single readings can be large or run the other way.
# Molecular target: Cytochrome P450 2D6 (Homo sapiens) (UniProt P10635)
# Sequence (P10635 whole entry, looked up): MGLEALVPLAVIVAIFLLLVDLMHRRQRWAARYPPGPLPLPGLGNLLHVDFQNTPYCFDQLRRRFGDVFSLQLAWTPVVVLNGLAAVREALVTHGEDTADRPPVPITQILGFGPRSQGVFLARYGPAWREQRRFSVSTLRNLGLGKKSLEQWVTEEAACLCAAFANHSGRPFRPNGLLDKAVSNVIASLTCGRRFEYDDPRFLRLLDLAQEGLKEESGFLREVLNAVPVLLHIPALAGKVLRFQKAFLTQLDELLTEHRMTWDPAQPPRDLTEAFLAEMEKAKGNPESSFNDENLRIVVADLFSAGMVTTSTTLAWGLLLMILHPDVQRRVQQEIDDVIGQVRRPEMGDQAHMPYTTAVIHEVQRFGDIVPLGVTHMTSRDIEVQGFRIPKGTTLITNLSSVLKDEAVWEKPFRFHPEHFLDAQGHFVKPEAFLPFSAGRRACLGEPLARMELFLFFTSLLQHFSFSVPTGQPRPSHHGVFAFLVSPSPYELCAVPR
# Test: Cytochrome panel assay with activity outcomes
# Details: recombinant CYP, pro-luciferin dealkylation, luminescence, p450-cyp2d6; series mostly up to 57.1 µM; activity, negative = inhibition: at the top concentration
# % is scaled to controls: 0 for no effect and ±100 for the full control effect.
Structure (SMILES),"activity, negative = inhibition",AC50
O=C(c1cnccn1)N1CCC2(CCCN(Cc3nccs3)C2)CC1,–,7.94 µM (active)
CC(=O)NCCNc1ncnc2ccc(-c3ccccc3C)cc12,–,20 µM (active)
CC(C)Oc1ccc(CSC(=N)N)cc1,–,14.1 µM (active)
O=C1c2ccccc2CC[C@H]1CNCCc1ccc(O)cc1,–,0.398 µM (active)
Cc1cc[n+](CC(=O)Nc2cc(C(F)(F)F)ccc2Cl)cc1,–,0.224 µM (active)
COc1ccc(-c2nc(N)c3ncn([C@H]4O[C@@H](CO)[C@@H](O)[C@@H]4O)c3n2)cc1,1.32% [at 11.4 µM],–
COc1ccc(S(N)(=O)=O)cc1C(=O)NCCCN1CCN(c2cccc(Cl)c2)CC1,-25.8%,–
O=C(COc1ccc(-c2ccccc2)cc1)N/N=C/c1ccccc1Br,-26.4%,–
CNc1cc(-c2c(C)noc2C)ncn1,0.677%,–
Cc1nc(S(=O)(=O)N2CCOCC2)c(C#N)c(C)c1Cl,11.6%,–
CC(O)(P(=O)(O)O)P(=O)(O)O,7.89% [at 25.6 µM],–
COCCn1c(=O)c(-c2cn(C)c3ccccc23)nc2cnc(N3CCNCC3)nc21,-5.08%,–
O=C(CCCn1c(=S)[nH]c2cc3c(cc2c1=O)OCO3)N1CCN(c2ncccn2)CC1,–,5.01 µM (active)
CO[C@@H]1COC(=O)[C@H](C)NC(=O)[C@@H](C)COC(=O)CCC[C@H]1C,8.56% [at 11.4 µM],–
CCNc1ncc2nc(-c3cccs3)c(=O)n(Cc3cccc(OC)c3)c2n1,-8.54%,–
O=C(/C=C/Nc1ccccc1)c1ccc(Oc2ncccn2)cc1,-24.4%,–
CC(=O)NC1C(OCCOc2ccc(Cl)cc2Cl)OC(COC(C)=O)C(OC(C)=O)C1OC(C)=O (stereo not drawn),-17.3%,–
COCCCNC(=O)c1c(NC(=O)c2cccs2)sc2c1CCCC2,-17.3%,–
Brc1ccc([C@H]2CN3CCSC3=N2)cc1,-14.8%,–
Cn1c(=O)c(-c2cc(F)cc(F)c2)nc2cnc(Oc3ccccc3)nc21,-4.71%,–
COC(=O)c1cc(Br)c(=O)n(CCc2ccc(O)cc2)c1,10.4%,–
CCCc1ccc(-c2cc(C(=O)NN3CCOCC3)c3ccccc3n2)cc1,-8.77%,–
CC(Oc1ccccc1)c1ccnn1S(=O)(=O)c1ccccc1 (stereo not drawn),-7.07%,–
COc1cc2c(C(=O)N3CCN(C)CC3)c(C)n(-c3ccccc3)c2cc1Br,7.75%,–
NC(N)=NC(N)=Nc1ccccc1 (tested in a mixture with another compound),-8.99% [at 11.4 µM],–
c1csc(CNc2ccnc(-c3ccoc3)n2)c1,–,3.16 µM (active)

Structure (SMILES),"activity, negative = inhibition",AC50
COc1cccc(OC)c1C(=O)Nc1cc(C)on1,-25.9%,–
Cc1ccc(NC(=O)c2ccc(NCC3CCCO3)c([N+](=O)[O-])c2)cc1Cl (stereo not drawn),-20.3%,–
CN(Cc1ccccc1)S(=O)(=O)c1ccc(OCC(=O)N2CCOCC2)cc1,8.83%,–
CCCSc1nnc(CSc2nc3nc(C)cc(C)n3n2)o1,-9.07%,–
Cc1nc2ccccn2c1/C(O)=C1\C(=O)C(=O)N(CCN2CCOCC2)C1c1cccnc1 (stereo not drawn),2.67%,–
CCCc1cc2c(cc1NC(=O)c1ccccc1C)OCO2,–,8.91 µM (active)
Clc1ccc2c(NCCNC3CCCCC3)ccnc2c1,–,3.16 µM (active)
O=S(=O)(O)C1CCNCC1,1.02%,–
CN(C)c1ccc(-c2cncnc2Nc2ccc(F)cc2)cc1,–,25.1 µM (active)
O=C(c1csnn1)N1CCC2(CC1)CN(Cc1cc(C(F)(F)F)cc(C(F)(F)F)c1)C2,–,12.6 µM (active)
COc1ccccc1CN1C(=O)c2ccncc2C1=O,-1.12%,–
CN(C(=O)Cn1nnc(-c2cccc(C(F)(F)F)c2)n1)C1CCCCC1,27.7%,–
Cc1cc(NC(=O)Nc2ccc(F)cc2)no1,-4.04%,–
CCC(C)(C(=O)NC1CCCC1)N(Cc1ccco1)C(=O)c1ccccn1 (stereo not drawn),17.4%,–
CCCn1c(/C=C/c2ccccc2)nc2ccccc21,–,8.91 µM (active)
C=CCNC(=O)c1ccc(Cn2c(=S)[nH]c3cc4c(cc3c2=O)OCO4)cc1,8.13%,–
CC(C)CCN1C(=O)c2ccc(-c3nc4ccccc4c(=O)o3)cc2C1=O,16.9%,–
COc1ccc(NC(=O)N2CC3(CCN(C(=O)c4ccco4)CC3)C2)cc1,1.51%,–
COc1cccc(NC(=O)c2oc3ccccc3c2NC(C)=O)c1,-15.6%,–
Cc1cnc(CNc2ncnc3ccc(-c4ccccc4CN(C)C)cc23)cn1,–,2.51 µM (active)
COc1ccc(C(=O)CN2C(=O)NC(C)(c3ccccc3)C2=O)cc1OC (stereo not drawn),29.8%,–
O=C(NCc1cccnc1)c1sc2cc(Cl)ccc2c1Cl,-81.1%,–
COc1cccc(Cn2c(=O)c(-c3ccccc3)nc3cnc(N4CCN(C)CC4)nc32)c1,8.89%,–
CCCC[C@@H]1C[C@H]1C(NC(=O)c1ccc(-c2ccccc2)cc1)c1ccc(-c2ccccc2)cc1 (stereo partly drawn),5.8%,–
COc1ccc(Nc2cc(=O)n(C3CCCCC3)c(=O)[nH]2)c(OC)c1,2.69%,–
CN(C)C[C@H]1CCC2=C(C1=O)C(c1ccc(Cl)c(Cl)c1)C1=C(CC[C@H](CN(C)C)C1=O)O2,-12.4% [at 11.4 µM],–

Structure (SMILES),"activity, negative = inhibition",AC50
CN(C)/C=C/C(=O)c1ccc(Cl)cc1,-18.2%,–
COc1ccc(Oc2ncc3nc(CCc4ccccc4)c(=O)n(C4CC4)c3n2)cc1,-13.8%,–
O=C(N/N=C\c1cn(-c2ccccc2)nc1-c1ccccc1)c1ccc(Br)o1,11.4%,–
CCOc1ccc(C(=O)Nc2ccc(Cl)cn2)cc1Cl,–,7.94 µM (active)
CCCc1cc(=O)oc2cc(OCc3nn[nH]n3)ccc12,-1.03%,–
COc1ccc(NC(=O)c2ccc(-c3ccc(-c4noc(C)n4)cc3C)cc2)cc1OCCN(C)C,–,12.6 µM (active)
O=C(COc1ccc(Cl)cc1)Nc1ccc(N2CCN(C(=O)c3ccco3)CC2)cc1,-1.91%,–
COc1ccc(C2C(C(=O)N3CCOCC3)CCC(=O)N2c2ccc(OC)cc2)cc1 (stereo not drawn),8.66%,–
CCNc1ncc2nc(-c3ccccc3)c(=O)n(Cc3cccs3)c2n1,-15.8%,–
CSc1nc2n(n1)C(c1cccc(F)c1)C(C(=O)Nc1ccc(C)cc1C)=C(C)N2 (stereo not drawn),15.7%,–
Cc1cc(OC(=O)c2ccc(Cl)cc2Cl)nc(C)n1,-22.9%,–
CCCC(=O)N1c2ccccc2C(N(C(C)=O)c2ccccc2)CC1C (stereo not drawn),-4.05%,–
CCCCC1(C)OC(=O)C(=Cc2ccc(N(CC)CC)cc2)C(=O)O1 (stereo not drawn),-9.12%,–
C/C(=N\NC(=O)c1[nH]c2c([N+](=O)[O-])cc(C)cc2c1-c1ccccc1)c1cccnc1,-15.9%,–
CC(=O)OCc1nc2ccccc2s1,14%,–
COc1ccccc1-c1nc(NC2CC2)c2ccccc2n1,–,20 µM (active)
CCCCCCC/C=C\CCCCCCCCC(=O)O,-11%,–
Cc1cc(N2CCOCC2)nc2ccc(Cc3ccc4nc(N5CCOCC5)cc(C)c4c3)cc12,-2.88% [at 11.4 µM],–
C/C(N)=C(/C#N)C(=O)COc1ncnc2ccc(Br)cc12,-0.639%,–
O=c1c(-c2cc(F)cc(F)c2)nc2cncnc2n1C1CC1,-7.27%,–
CCN(CC)S(=O)(=O)c1cccc2c(N(C)C)cccc12,-11.4%,–
CC(C)[C@H](NC(=O)OC(C)(C)C)[C@@H](O)CC(=O)C(C)(C)C,3.85% [at 11.4 µM],–
COC(=O)CNC(c1ccccc1Cl)c1cc(Br)ccc1NC(=O)CCN1CCOCC1 (stereo not drawn),-2.43%,–
O=C(Nc1nnc(C2CC2)s1)c1cc(S(=O)(=O)N2CCN(c3ccccc3)CC2)ccc1Cl,28%,–
COC(=O)c1cc(NC(=O)N2c3ccccc3Sc3ccccc32)cc(C(=O)OC)c1,5.22%,–
COc1ccccc1CN1CCCC2(CCN(C(=O)c3ccncc3)CC2)C1,–,3.16 µM (active)

Structure (SMILES),"activity, negative = inhibition",AC50
CNc1ccnc(-c2c(C)noc2C)n1,-3.6%,–
C[N+](C)(C)CC(=O)O,3.71%,–
CCNc1ncc2nc(CCc3ccccc3)c(=O)n(C)c2n1,–,1.58 µM (active)
Cc1nc2ncnn2c(C)c1CCC(=O)NCc1ccco1,-13%,–
CCOC(=O)C1=C(CN2c3ccccc3CC2C)NC(=O)NC1c1ccccc1 (stereo not drawn),-19.8%,–
Nc1ccccc1S[C@@H](C[N+](=O)[O-])c1ccc2c(c1)OCO2,–,3.98 µM (active)
N#Cc1ccc(CN2CCCC3(CCN(S(=O)(=O)c4ccccc4)CC3)C2)cc1,–,0.631 µM (active)
Cc1c(NC(=O)CN2CCN(c3ccccc3)CC2)c(=O)n(-c2ccccc2)n1C,2.48%,–
COc1ccc(COC(=O)N/N=C2/C[C@@H](O)[C@@H](O)[C@@H]3[C@@H]4C(=O)N(C(C)(C)C)C(=O)[C@H]4CC[C@H]23)cc1,19.2% [at 11.4 µM],–
Oc1ccc(Cn2c(-c3ccc(O)cc3)nc3ccccc32)cc1,1.43% [at 11.4 µM],–
Cc1ccc2nc(-c3ccc(NC(=O)Cc4cccs4)cc3)[nH]c2c1,-5.32%,–
CN(CCc1ccccn1)c1ccc2c(c1)Cc1ccccc1-2,–,3.16 µM (active)
CN(C(=O)CC(NC(=O)c1ccccc1)(c1ccccc1)c1ccccc1)c1ccccc1,-9.41%,–
CN(C)C[C@H]1CCC[C@@H](CN(C)C)C1=O,-1.21% [at 11.4 µM],–
CCCNC(=O)OC[C@@H]1O[C@H](CCO/N=C(\C)CCC(=O)OC[C@@H]2O[C@H](c3ccccc3)C=C[C@@H]2Oc2ccc(OC)cc2)C=C[C@@H]1Oc1ccc(OC)cc1,5.63% [at 11.4 µM],–
CCOc1ccc(-c2nnc3ccc(SCC(=O)NCc4ccco4)nn23)cc1,-3.12%,–
O=[N+]([O-])c1cccc2cn[nH]c12,10.6%,–
Cc1ccc(NC(=O)CN2CCC(NC(=O)Cc3ccccc3)CC2)cc1C,-27.2%,–
CCNC(=O)CC1C(=O)N(c2ccc(F)cc2)C(=O)N1CCc1ccc(OC)cc1 (stereo not drawn),-1.57%,–
Clc1ccc(COC(Cn2ccnc2)c2ccc(Cl)cc2Cl)c(Cl)c1 (stereo not drawn),–,1 µM (active)
NC(N)=NC(N)=Nc1ccccc1,2.4%,–
CCOC(=O)CCCNC(=O)c1cncc(Br)c1,0.0414%,–
CCn1c(SCC(=O)N/N=C/C=C\c2ccccc2[N+](=O)[O-])nnc1-c1ccccc1,-25.4%,–
O=C1[C@H]2[C@H]3[C@H](O)[C@H](O)C/C(=N/OCc4ccccc4)[C@H]3CC[C@@H]2C(=O)N1C[C@@H]1CCCO1,4.75% [at 11.4 µM],–
COC(=O)[C@@]1(Cc2ccccc2)[C@@H]2C(=CC(=O)[C@H]2CC(=O)C(=O)N(C)C)CN1C(=O)c1ccccc1,-11.1%,–
